Results published in the supplement of paper PMC10127200.
Structures can show the parent of a compound that is named as a salt.

Key:
Test in all cases: Euclidean distance of Cell Painting phenotypic profile (signed KS, 77 features) to DMSO centroid (dimensionless distance); 5 or 10 uM (library dependent); higher = stronger phenotypic change vs DMSO (phenoactivity)
Details in all cases: 48 h
786-O = tested on: 786-O
Summary of the method: (§1)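 Stained cells were imaged confocally at 20X with 9 fields per well, after 48 h of exposure to library compounds at 10 or 5 uM (set by library; 0.1% DMSO final). The cells were five cancer lines and a healthy fibroblast line. From the images, Harmony extracted 77 features, each expressed as a signed Kolmogorov-Smirnov statistic relative to same-plate vehicle wells. Phenoactivity is measured as Euclidean distance to the median vehicle profile, using plate-position-corrected, correlation-weighted profiles averaged across replicates at the top dose.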

A549 = tested on: A549
Summary of the method: as §1

FB = tested on: FB
Summary of the method: as §1

HEPG2 = tested on: HEPG2
Summary of the method: as §1

OVCAR4 = tested on: OVCAR4
Summary of the method: as §1

Row | Structure (SMILES) | Euclidean distance (786-O) | Euclidean distance (A549) | Euclidean distance (FB) | Euclidean distance (HEPG2) | Euclidean distance (OVCAR4)
1 | CSc1ccc(OCc2ncc([N+](=O)[O-])n2C)cc1 [Fexinidazole] | 1.24 | 1.03 | 0.976 | 0.857 | 1.16
2 | CCN(CC)CCOc1ccc(C(=C(Cl)c2ccccc2)c2ccccc2)cc1 [Clomifene citrate] | 4.89 | 3.99 | 3.36 | 4.07 | 3.4
3 | CCN1CCCC1CNC(=O)c1cc(S(N)(=O)=O)ccc1OC (stereo not given) [Sulpiride] | 0.713 | 1.29 | 0.953 | 1.17 | 0.676
4 | CN(C(=O)c1ccc(F)cc1C(F)(F)F)C1CCN(c2nnc(-c3ccnn3C)c3ccccc23)CC1 | 1.45 | 0.959 | 1.03 | 1 | 1.53
5 | CCC(NC(C)C)C(O)c1ccc(O)c(O)c1 (stereo not given) [Isoetharine Mesylate] | 0.478 | 0.789 | 1.18 | 0.832 | 1.01
6 | Cc1oncc1C(=O)Nc1ccc(C(F)(F)F)cc1 [Leflunomide] | 2.25 | 2.41 | 2.37 | 1.3 | 2.17
7 | CC1(C)S[C@@H]2[C@H](NC(=O)[C@H](NC(=O)N3CCNC3=O)c3ccccc3)C(=O)N2[C@H]1C(=O)O [Azlocillin sodium salt] | 0.826 | 0.805 | 1.08 | 0.67 | 1.47
8 | CCCNC(C)C(=O)Nc1c(C)csc1C(=O)OC (stereo not given) [Articaine HCl] | 1.24 | 0.941 | 0.813 | 0.87 | 1.06
9 | O=c1n(CCCN2CCN(c3cccc(Cl)c3)CC2)nc2ccccn12 [Trazodone] | 0.477 | 1.03 | 0.908 | 0.599 | 1.37
10 | CNC(=O)c1c(C)oc2cc(Oc3ncnc4cc(OC)c(OC)cc34)ccc12 [Fruquintinib] | 1.24 | 1.24 | 2.06 | 0.855 | 1.44
11 | CC1CCC(C(C)C)C(O)C1 (single isomer, unassigned; (-)) [(-)-Menthol] | 0.7 | 0.703 | 0.797 | 0.699 | 0.955
12 | CCC(=O)NCC[C@@H]1CCc2ccc3c(c21)CCO3 [Ramelteon] | 1.15 | 0.978 | 0.887 | 1.02 | 1.07
13 | CN(C)C(=N)NC(=N)N [Metformin HCl] | 1.61 | 0.837 | 1.26 | 0.474 | 1.78
14 | CCOC(=O)[N-]c1c[n+](N2CCOCC2)no1 [Molsidomine] | 0.969 | 1.06 | 0.842 | 0.73 | 1.63
15 | COc1ccc(-n2nc(C(N)=O)c3c2C(=O)N(c2ccc(N4CCCCC4=O)cc2)CC3)cc1 [Apixaban] | 2.4 | 2.33 | 3.79 | 1.17 | 2.13
16 | Cc1nnc(C(=O)NC(C)(C)c2nc(C(=O)NCc3ccc(F)cc3)c(O)c(=O)n2C)o1 [Raltegravir potassium] | 1.12 | 0.895 | 1.33 | 0.632 | 1.04
17 | CN[C@@H]1CCc2[nH]c3ccc(C(N)=O)cc3c2C1 [Frovatriptan Succinate] | 1.33 | 0.718 | 0.896 | 0.505 | 1.29
18 | Cc1c(C)c2c(c(C)c1O)CCC(C)(COc1ccc(CC3SC(=O)NC3=O)cc1)O2 (stereo not given) [Troglitazone (CS-045)] | 1.4 | 1.51 | 0.893 | 0.876 | 1.2
19 | CS(=O)(=O)c1ccc(Oc2cc(F)cc(C#N)c2)c2c1[C@H](O)C(F)(F)C2 | 1.1 | 1.02 | 1.28 | 0.605 | 1.38
20 | Cc1ncc([N+](=O)[O-])n1CC(C)O (stereo not given) [Secnidazole] | 1.02 | 0.496 | 0.982 | 1.12 | 0.655
21 | CN1[C@@H]2CC[C@H]1C[C@@H](OC(=O)c1c[nH]c3ccccc13)C2 [Tropisetron HCl] | 0.839 | 1.16 | 1.16 | 0.825 | 0.93
22 | CC(C)(C)c1ccc(C(=O)CCCN2CCC(OC(c3ccccc3)c3ccccc3)CC2)cc1 [Ebastine] | 1.64 | 1.24 | 1.83 | 0.905 | 1.22
